Test results taken from PubChem BioAssay (NCATS).
Inconclusive results are not listed. Active and inactive are the calls of the source. Unless noted, calls follow the shape of the dose curve; as a rule, active = well fitted curve in the direction sought with a large enough effect; inconclusive = small, poorly fitted or top-dose-only effect, or another doubt; inactive = no such curve, though single readings can be large; an effect the other way counts as inactive or inconclusive.

Key:
[1] = target: Lysosomal acid glucosylceramidase (Homo sapiens) (UniProt P04062); assay: Glucocerebrosidase-p2 (AID 348; in the data active = potency below about 10 µM; also: potency is read from the fitted curve at half-maximal effect); settings: purified GBA, blue fluorogenic substrate, 40 min
Sequence of Lysosomal acid glucosylceramidase (Homo sapiens) (P04062 whole entry, looked up): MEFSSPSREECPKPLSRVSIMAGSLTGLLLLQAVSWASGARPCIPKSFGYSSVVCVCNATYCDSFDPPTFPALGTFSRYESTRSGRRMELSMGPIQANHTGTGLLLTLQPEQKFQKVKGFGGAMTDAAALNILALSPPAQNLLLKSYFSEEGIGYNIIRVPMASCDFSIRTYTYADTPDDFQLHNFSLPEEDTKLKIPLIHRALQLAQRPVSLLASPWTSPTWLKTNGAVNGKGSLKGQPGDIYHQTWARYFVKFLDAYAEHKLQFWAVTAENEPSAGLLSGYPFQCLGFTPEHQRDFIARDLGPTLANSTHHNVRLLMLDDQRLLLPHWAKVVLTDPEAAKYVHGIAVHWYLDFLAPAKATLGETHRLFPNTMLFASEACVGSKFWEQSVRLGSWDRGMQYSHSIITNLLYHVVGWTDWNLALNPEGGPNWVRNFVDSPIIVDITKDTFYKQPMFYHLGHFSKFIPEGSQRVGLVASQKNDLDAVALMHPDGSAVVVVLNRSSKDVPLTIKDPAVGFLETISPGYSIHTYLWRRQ
Method in brief: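 Normal human glucocerebrosidase (0.2 nM) with blue fluorogenic substrate (80 uM final) in citrate/phosphate pH 5.9 with 10mM sodium taurocholate, 0.01% tween-20; 40 min RT, NaOH/glycine stop; fluorescence Ex 365/Em 440; AC50 from a titration from 0.6 nM upwards.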

[2] = AP1 Signaling Pathway (AID 357; active = well fitted curve in either direction with a large enough effect, not every such curve was filed as active;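 also: ME-180 reporter cells stimulated with EGF at its EC50 level; % is scaled to controls: 0 for no effect and ±100 for the full control effect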); settings: ME-180 AP-1-bla reporter, EGF-induced, beta-lactamase ratio, 5 h; at 7.69 µM (top of the series) unless noted
Method in brief: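 First, ME-180 AP-1-bla cells were cultured overnight at 37 °C in low-serum Opti-MEM. Next, titrated compounds with EC50 EGF were incubated 5 hours. Finally, CCF4 was added for 2.5 hours and the 460/530 nm ratio recorded.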

[3] = target: Cytochrome P450 1A2 (Homo sapiens) (UniProt P05177); assay: p450-cyp1a2 (AID 410; calls by dose curve; also: potency is read from the fitted curve at half-maximal effect;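 as to activity change, negative = inhibition: -100% = full effect of reference inhibitor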); settings: recombinant CYP1A2, luciferin-ME demethylation, luminescence; series mostly up to 57 µM
Sequence of Cytochrome P450 1A2 (Homo sapiens) (P05177 whole entry, looked up): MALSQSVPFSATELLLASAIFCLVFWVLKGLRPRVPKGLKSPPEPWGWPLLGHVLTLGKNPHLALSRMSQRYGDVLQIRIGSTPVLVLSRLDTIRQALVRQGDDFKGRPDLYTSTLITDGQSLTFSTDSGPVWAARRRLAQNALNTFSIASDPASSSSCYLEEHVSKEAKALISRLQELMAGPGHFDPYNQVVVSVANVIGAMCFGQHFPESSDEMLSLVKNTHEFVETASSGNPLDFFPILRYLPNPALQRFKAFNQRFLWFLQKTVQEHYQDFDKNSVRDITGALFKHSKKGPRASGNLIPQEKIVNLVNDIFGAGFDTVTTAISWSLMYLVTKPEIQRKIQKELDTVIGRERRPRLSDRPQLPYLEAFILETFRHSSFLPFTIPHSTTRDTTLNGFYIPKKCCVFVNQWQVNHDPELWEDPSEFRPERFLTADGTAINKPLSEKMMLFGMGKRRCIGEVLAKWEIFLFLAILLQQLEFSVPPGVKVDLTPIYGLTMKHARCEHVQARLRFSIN
Method in brief: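 20nM CYP1A2, 100uM Luciferin-ME (=Km), 100mM KPO4; cpd 10 min RT; +NADPH regen, 60 min RT; stop/detect 20 min; luminescence. Normalized to furafylline 57 uM = full inhibition.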

[4] = NFAT Signaling Pathway (AID 444; active = well fitted curve in either direction with a large enough effect, not every such curve was filed as active;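 also: carbachol stimulus at about its EC50 of 1 µM final; % is scaled to controls: 0 for no effect and ±100 for the full control effect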); settings: Jurkat NFAT-bla M1, carbachol, beta-lactamase ratio, 5 h; at 7.69 µM (top of the series) unless noted
Method in brief: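 Jurkat cells with NFAT-driven β-lactamase reporter and co-expressed M1 receptor, stimulated with carbachol (final 1 uM, ~EC50), compound titration, 5 h at 37 °C. CCF4 loaded 1 h at RT; 460/530 nm ratio gave %activity and AC50.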

[5] = Stat Signaling Pathway (AID 446; active = well fitted curve in either direction with a large enough effect, not every such curve was filed as active;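 also: ME-180 cervical cancer cells given 40 pM IL-6 alongside compound; SIE-controlled beta-lactamase reporter measured as 460/530 nm FRET emission ratio; % is scaled to controls: 0 for no effect and ±100 for the full control effect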); settings: ME-180 SIE beta-lactamase reporter, IL-6 stimulated, 5 h; at 7.69 µM (top of the series) unless noted
Method in brief: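 Compound effects on IL-6-induced STAT reporter activity were measured in ME-180 cells. After overnight culture, cells were co-treated with 40 pM IL-6 for 5 hrs before beta-lactamase substrate loading at room temperature.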

[6] = target: Glucocorticoid receptor (Homo sapiens) (UniProt P04150); assay: GR-GFP Redistribution (AID 450;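 active = compounds whose dose series gives a full or clear partial fitted curve of increased nuclear translocation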; also: potency is read from the fitted curve at half-maximal effect); settings: U2OS GR-GFP nuclear translocation, laser cytometry, 2 h
Sequence of Glucocorticoid receptor (Homo sapiens) (P04150 whole entry, looked up, the tested form may be a part): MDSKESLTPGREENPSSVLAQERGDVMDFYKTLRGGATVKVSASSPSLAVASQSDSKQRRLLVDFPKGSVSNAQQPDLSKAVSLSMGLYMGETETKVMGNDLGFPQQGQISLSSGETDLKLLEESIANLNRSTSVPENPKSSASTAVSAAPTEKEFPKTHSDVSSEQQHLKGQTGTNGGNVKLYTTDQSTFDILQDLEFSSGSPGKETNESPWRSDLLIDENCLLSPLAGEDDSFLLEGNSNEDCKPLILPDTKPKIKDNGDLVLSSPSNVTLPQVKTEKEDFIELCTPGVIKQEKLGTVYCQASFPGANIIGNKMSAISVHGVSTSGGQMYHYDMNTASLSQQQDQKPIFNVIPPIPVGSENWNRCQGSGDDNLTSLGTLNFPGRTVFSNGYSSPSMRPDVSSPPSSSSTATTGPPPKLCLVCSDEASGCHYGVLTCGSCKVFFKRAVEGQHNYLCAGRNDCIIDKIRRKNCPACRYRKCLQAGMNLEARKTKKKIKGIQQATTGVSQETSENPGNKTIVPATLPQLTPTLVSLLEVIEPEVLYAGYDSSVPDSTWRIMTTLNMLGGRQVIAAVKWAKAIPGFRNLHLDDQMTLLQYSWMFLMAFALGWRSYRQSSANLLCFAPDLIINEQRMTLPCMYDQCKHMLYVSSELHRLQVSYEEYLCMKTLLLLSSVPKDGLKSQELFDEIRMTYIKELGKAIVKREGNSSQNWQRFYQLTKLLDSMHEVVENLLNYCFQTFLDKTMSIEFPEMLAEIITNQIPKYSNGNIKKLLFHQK

[7] = target: Glucocorticoid receptor (Homo sapiens) (UniProt P04150); assay: GR-EFC Redistribution (AID 451; calls by dose curve; also: potency is read from the fitted curve at half-maximal effect); settings: CHO-K1 GR-EFC translocation, beta-gal luminescence, 2 h
Method in brief: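 CHO-K1 cells expressing nuclear EA and GR-ED fragments of b-gal; compounds titrated up to 46 uM final, 2 h at 37 C. GR nuclear translocation read as complemented b-gal luminescence after 1 h RT detection.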

[8] = target: Mitogen-activated protein kinase 10 (Mus musculus) (UniProt Q61831); assay: JNK3 AlphaScreen Assay (AID 530; active = well fitted curve in either direction with a large enough effect, not every such curve was filed as active;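 also: kinase came from lysate of stimulated human HepG2 cells; signal reports phosphorylation of biotinylated GST-cJun 1-79 at Ser73 with 10 µM ATP; % is scaled to controls: 0 for no effect and ±100 for the full control effect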); settings: JNK3 lysate, c-Jun phosphorylation; series mostly up to 57.1 µM
Method in brief: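 HepG2 lysate (IL-1b/TNFa pre-activated) + biotin-GST-cJun 1-79 + anti-pSer73 cJun; cpd titration, 15 min RT; ATP 10 uM start; Tris pH 7.6, MgCl2, DTT, vanadate; beads in EDTA buffer; AlphaScreen.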

[9] = target: 3',5'-cyclic-AMP phosphodiesterase 4B (Homo sapiens) (UniProt Q07343); assay: qHTS Assay for Inhibitors of PDE-IV (AID 607; active = well fitted activation curve with a large enough effect in the main read-out, with a control signal flat, not every such curve was filed as active; also: % of control where 0% means no effect); settings: HEK293 ACTOne CNG channel cells, membrane potential fluorescence; series mostly up to 22.9 µM
Sequence of 3',5'-cyclic-AMP phosphodiesterase 4B (Homo sapiens) (Q07343 whole entry, looked up): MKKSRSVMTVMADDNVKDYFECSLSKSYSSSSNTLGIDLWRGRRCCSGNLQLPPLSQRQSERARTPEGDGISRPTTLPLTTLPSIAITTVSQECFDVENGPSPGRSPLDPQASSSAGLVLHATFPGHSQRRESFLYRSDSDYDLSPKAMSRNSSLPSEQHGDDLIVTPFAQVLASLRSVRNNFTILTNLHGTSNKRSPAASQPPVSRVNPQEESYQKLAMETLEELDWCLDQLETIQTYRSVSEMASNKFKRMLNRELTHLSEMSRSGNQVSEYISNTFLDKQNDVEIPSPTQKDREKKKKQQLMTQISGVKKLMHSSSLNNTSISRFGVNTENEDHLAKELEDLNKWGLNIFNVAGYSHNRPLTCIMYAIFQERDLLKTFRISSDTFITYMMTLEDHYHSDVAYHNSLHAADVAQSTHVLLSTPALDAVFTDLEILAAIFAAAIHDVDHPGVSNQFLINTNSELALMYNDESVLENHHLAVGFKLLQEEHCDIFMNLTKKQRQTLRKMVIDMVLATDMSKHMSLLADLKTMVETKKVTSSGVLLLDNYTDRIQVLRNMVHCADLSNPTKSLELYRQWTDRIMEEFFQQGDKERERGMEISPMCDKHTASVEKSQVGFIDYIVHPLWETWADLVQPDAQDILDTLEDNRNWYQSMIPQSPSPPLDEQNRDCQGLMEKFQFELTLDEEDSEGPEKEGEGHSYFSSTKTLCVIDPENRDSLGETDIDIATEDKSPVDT
Method in brief: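 ACTOne HEK293 cells carry a modified cAMP-gated CNG channel and express endogenous PDE4; plated 1000 cells/well, compounds up to 22.9 uM final. Membrane-potential dye fluorescence (ex 535/em 590) was read; parental cells received 10 uM forskolin + 100 uM RO 20-1724.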

[10] = target: Cytochrome P450 3A4 (Homo sapiens) (UniProt P08684); assay: qHTS Assay for Activators of Cytochrome P450 3A4 (AID 885); settings: recombinant CYP3A4, Luciferin-PPXE luminescence, 60 min; series mostly up to 57.1 µM; also: nearly all actives have a fitted effect of over 65% in size
Sequence of Cytochrome P450 3A4 (Homo sapiens) (P08684 whole entry, looked up): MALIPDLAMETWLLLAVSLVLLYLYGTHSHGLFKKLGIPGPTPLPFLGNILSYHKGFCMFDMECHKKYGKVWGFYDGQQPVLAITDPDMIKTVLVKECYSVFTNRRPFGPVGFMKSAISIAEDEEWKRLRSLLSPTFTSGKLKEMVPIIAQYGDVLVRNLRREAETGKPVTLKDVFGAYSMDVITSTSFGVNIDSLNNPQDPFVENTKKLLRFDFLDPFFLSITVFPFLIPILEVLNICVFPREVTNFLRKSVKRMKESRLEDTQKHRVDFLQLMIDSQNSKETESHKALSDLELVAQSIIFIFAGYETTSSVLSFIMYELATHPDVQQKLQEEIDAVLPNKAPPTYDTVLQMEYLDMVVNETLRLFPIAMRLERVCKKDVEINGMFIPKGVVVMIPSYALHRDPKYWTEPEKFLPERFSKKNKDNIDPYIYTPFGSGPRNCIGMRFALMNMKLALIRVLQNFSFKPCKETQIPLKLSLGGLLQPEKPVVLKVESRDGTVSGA
Method in brief: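 CYP3A4 activity: Luciferin-PPXE O-dealkylation, 25uM substrate, 200mM KPO4, RT throughout. Read-out is luciferase luminescence; higher values reflect activation.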

[11] = qHTS Assay for Lipid Storage Modulators (AID 1519; calls by dose curve); settings: Drosophila S3 cells, BODIPY lipid droplet/cell ratio, laser cytometry, cells loaded with oleic acid; for activity change, negative = inhibition: at 57.5 µM (top of the series)
Method in brief: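 Cells seeded at 5,000 per well were treated with compounds over a concentration series and loaded with oleic acid (400 uM, as added). Lipid droplet fluorescence (488 nm excitation, 500-530 nm channel) was read by laser-scanning cytometry and normalized to 20 uM Triacsin C.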

[12] = target: Dual specificity protein kinase CLK4 (Homo sapiens) (UniProt Q9HAZ1); assay: qHTS Assay for Inhibitors of CDC-like Kinase 4 (Kinase-Glo Assay) (AID 1770); settings: recombinant Clk4, Kinase-Glo ATP depletion luminescence; series mostly up to 66.7 µM; also: nearly all actives have a fitted effect of over 65% in size; also: potency is read from the fitted curve at half-maximal effect
Sequence of Dual specificity protein kinase CLK4 (Homo sapiens) (Q9HAZ1 whole entry, looked up): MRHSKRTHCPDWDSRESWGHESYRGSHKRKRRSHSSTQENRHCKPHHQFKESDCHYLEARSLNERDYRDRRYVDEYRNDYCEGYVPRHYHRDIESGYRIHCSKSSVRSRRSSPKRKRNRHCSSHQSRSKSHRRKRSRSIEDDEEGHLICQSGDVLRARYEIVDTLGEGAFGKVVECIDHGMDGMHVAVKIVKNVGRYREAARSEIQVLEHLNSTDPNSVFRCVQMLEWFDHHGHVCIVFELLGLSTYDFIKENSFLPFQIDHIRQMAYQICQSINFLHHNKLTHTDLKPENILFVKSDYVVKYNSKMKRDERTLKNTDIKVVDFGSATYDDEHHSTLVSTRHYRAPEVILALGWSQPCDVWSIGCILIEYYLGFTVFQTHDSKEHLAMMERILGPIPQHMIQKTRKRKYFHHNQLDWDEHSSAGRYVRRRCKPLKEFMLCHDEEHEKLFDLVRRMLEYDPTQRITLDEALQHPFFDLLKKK
Method in brief: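 Substrate mix (RS peptide 100 uM, ATP 1 uM) dispensed, compound pinned in, then Clk4 added to 25 nM final. Incubated 4.5 h at RT; Kinase-Glo reagent added, luminescence read after 5 min.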

[13] = target: Dual specificity protein kinase CLK4 (Homo sapiens) (UniProt Q9HAZ1); assay: qHTS Assay for Inhibitors of CDC-like Kinase 4 (ADP-Glo Assay) (AID 1771); settings: recombinant CLK4, ADP-Glo luminescence; series mostly up to 80 µM; also: nearly all actives have a fitted effect of over 70% in size; also: potency is read from the fitted curve at half-maximal effect
Method in brief: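 25 nM Clk4, 100 uM RS peptide, 1 uM ATP (final); 2 mM MgCl2, 0.5 mM EGTA, 2.5 mM DTT, 0.01% Triton X-100; 1 hr RT. ADP-Glo readout: ATP depletion 45 min, conversion/luciferase 30 min, luminescence.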

[14] = target: Ubiquitin carboxyl-terminal hydrolase 1 (Homo sapiens) (UniProt O94782); assay: Inhibitors of USP1/UAF1: Pilot qHTS (AID 504865); settings: purified USP1/UAF1, Ub-rhodamine cleavage fluorescence; series mostly up to 54.9 µM;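 also: rhodamine fluorescence freed from ubiquitin-rhodamine substrate followed over time; top concentration of the series differs between compounds; % is scaled to controls: 0 for no effect and ±100 for the full control effect; nearly all actives have a fitted effect of over 35% in size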
Sequence of Ubiquitin carboxyl-terminal hydrolase 1 (Homo sapiens) (O94782 whole entry, looked up): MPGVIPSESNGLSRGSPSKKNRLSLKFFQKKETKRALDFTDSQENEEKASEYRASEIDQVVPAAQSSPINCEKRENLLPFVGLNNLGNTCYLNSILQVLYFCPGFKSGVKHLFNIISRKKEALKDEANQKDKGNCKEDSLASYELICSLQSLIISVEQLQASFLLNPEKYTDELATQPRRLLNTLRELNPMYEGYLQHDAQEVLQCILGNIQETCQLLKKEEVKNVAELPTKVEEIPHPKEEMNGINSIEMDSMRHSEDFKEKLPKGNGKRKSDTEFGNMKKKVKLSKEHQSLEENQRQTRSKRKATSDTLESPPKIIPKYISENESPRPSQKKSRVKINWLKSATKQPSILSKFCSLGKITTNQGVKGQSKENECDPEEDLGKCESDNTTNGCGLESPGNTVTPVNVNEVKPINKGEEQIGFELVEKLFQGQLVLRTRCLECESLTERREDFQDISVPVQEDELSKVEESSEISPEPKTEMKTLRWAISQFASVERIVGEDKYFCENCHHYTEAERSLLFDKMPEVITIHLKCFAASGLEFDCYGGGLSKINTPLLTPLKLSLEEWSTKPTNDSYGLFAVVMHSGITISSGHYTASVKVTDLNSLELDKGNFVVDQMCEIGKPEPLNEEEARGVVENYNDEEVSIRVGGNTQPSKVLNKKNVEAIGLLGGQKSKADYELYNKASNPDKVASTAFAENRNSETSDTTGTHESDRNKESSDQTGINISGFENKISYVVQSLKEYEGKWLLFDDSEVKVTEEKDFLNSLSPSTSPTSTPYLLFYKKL
Method in brief: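 In 50mM HEPES pH 7.8 containing 0.5mM EDTA, 1mM TCEP, 0.1 mg/ml BSA and 0.01% Tween-20, 1nM USP1/UAF1 is exposed to compound for 15 min, then Ub-Rho (150nM final) is added and fluorescence is read over time.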

[15] = Primary qHTS for small molecule stabilizers of the endoplasmic reticulum resident proteome: Secreted ER Calcium Modulated Protein (SERCaMP) assay (AID 1508630); settings: SH-SY5Y GLuc-SERCaMP (Gaussia luciferase released on ER calcium loss) secretion, thapsigargin, luminescence; series mostly up to 38.4 µM; also: % is scaled to controls: 0 for no effect and ±100 for the full control effect
Method in brief: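 The SH-SY5Y reporter protocol was run at 3 concentrations up to 38.3 uM (primary) or 11 concentrations (follow-up): 16 h compound, 100 nM thapsigargin for 4 h, then extracellular luciferase luminescence.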

[16] = target: Dual specificity protein kinase CLK4 (Homo sapiens) (UniProt Q9HAZ1); assay: qHTS Assay for Inhibitors of CDC-like Kinase 4 (ADP-FP Assay) (AID 1795); settings: Transcreener ADP fluorescence polarization; series mostly up to 50 µM;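 also: recombinant human CLK4 phosphorylating RS repeat peptide at 1 µM ATP; % is scaled to controls: 0 for no effect and ±100 for the full control effect; nearly all actives have a fitted effect of over 60% in size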
Method in brief: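 Clk4 6.25 nM; RS peptide 100 uM; ATP 1 uM; 25 mM Tris pH 7.5, 10 mM MgCl2; 1 h reaction. ADP detected via antibody/orange tracer FP displacement; TG003 positive control.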

[17] = target: Cytochrome P450 2C9 (Homo sapiens) (UniProt P11712); assay: qHTS Assay for Inhibitors and Substrates of Cytochrome P450 2C9 (AID 883); settings: recombinant CYP2C9, luciferin-H luminescence, 60 min; series mostly up to 57.1 µM; also: % is scaled to controls: 0 for no effect and ±100 for the full control effect; nearly all actives have a fitted effect of over 60% in size
Sequence of Cytochrome P450 2C9 (Homo sapiens) (P11712 whole entry, looked up): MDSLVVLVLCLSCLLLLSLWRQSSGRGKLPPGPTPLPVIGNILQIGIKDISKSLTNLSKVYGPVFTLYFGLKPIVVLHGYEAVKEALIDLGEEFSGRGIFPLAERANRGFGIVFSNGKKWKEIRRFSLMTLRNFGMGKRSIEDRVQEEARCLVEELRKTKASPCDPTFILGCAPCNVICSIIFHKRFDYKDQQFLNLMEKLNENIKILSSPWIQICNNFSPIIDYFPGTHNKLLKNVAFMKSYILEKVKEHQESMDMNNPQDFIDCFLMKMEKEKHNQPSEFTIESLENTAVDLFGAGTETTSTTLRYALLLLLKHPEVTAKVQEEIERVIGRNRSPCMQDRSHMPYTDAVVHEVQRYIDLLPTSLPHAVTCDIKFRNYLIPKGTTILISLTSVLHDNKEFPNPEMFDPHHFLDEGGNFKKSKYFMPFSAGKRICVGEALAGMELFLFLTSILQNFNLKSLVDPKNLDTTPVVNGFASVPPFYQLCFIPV
Method in brief: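 10nM CYP2C9 + 100uM Luciferin-H (=KM), 25mM KPO4; cpd 10 min 37C; NADPH regen, 60 min 37C; stop/detect with P450 Glo-Buffer 20 min; luminescence. Norm. to 57uM sulphaphenazole as full inhibition.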

[18] = target: Cytochrome P450 3A4 (Homo sapiens) (UniProt P08684); assay: qHTS Assay for Inhibitors and Substrates of Cytochrome P450 3A4 (AID 884); settings: recombinant CYP3A4, Luciferin-PPXE luminescence; series mostly up to 57.1 µM; also: % is scaled to controls: 0 for no effect and ±100 for the full control effect; nearly all actives have a fitted effect of over 50% in size
Method in brief: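 Luminescent readout of luciferin produced by CYP3A4 (20 nM) dealkylation of Luciferin-PPXE, 25 uM (its KM). NADPH-driven reaction ran 60 min at RT after 10 min compound preincubation; data scaled to 57 uM ketoconazole as 100% inhibition.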

[19] = qHTS Assay for Identification of Small Molecule Agonists for Hypoxia Response Element Signaling Pathway (AID 914; active = well fitted activation curve with a large enough effect in the signal ratio, with a control signal flat, not every such curve was filed as active; the % refers to the signal ratio; also: potency is read from the fitted curve at half-maximal effect); settings: ME-180 (cervical carcinoma) HRE-bla reporter, beta-lactamase ratio, CoCl2, 17 h; activation: stronger effect = higher value
Method in brief: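 AC50 values come from titration-series %Activity, taken as the 460/530nm ratio of CCF4 fluorescence (excitation 405nm). CellSensor HRE-bla ME-180 cells were treated 17 hours at 37 C with compound plus an EC50 level of CoCl2.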

[20] = measured here: cell count channel max response
[21] = measured here: lipid channel max response

Clc1ccccc1-c1ccc2ncnc(N3CCNCC3)c2c1
active: Potency [3] 2 µM | Potency [12] 15.8 µM | Potency [13] 28.2 µM
inactive: Potency [1] > 11.4 µM | activity change, negative = inhibition [2] 19.1% | activity change, negative = inhibition [4] -4.54% | activity, negative = inhibition [5] 5.5% | Potency [6] > 46 µM | Potency [7] > 46 µM | outcome [8] | Potency [9] | Potency [10] | activity change, negative = inhibition [11] 5.35% | Potency [14] | Potency [15]
26.7%: max response [11, 20]
32.3%: max response [11, 21]

COCCn1c(=O)c(C)nc2cnc(N(C)C)nc21
22.8%: max response [11, 21]
inactive: activity change, negative = inhibition [2] 3.65% | activity change, negative = inhibition [4] 13.3% | activity, negative = inhibition [5] -5.78% | Potency [6] > 9.22 µM | Potency [7] > 46 µM | outcome [8] | Potency [9] | activity change, negative = inhibition [11] 4.96% | Potency [12] | Potency [13] | Potency [16] | Potency [14] | Potency [15]
17.2%: max response [11, 20]
active: Potency [3] 3.98 µM

COc1cccc(Cn2c(=O)c(-c3ccc(F)cc3)nc3cnc(OC)nc32)c1
25.9%: max response [11, 20]
31.8%: max response [11, 21]
inactive: activity change, negative = inhibition [2] -1.52% | activity change, negative = inhibition [4] -0.296% | activity, negative = inhibition [5] 6.3% | Potency [6] > 9.22 µM | outcome [8] | Potency [9] | activity change, negative = inhibition [11] 7.13% | Potency [12] | Potency [13] | Potency [16] | Potency [14] | Potency [15]

CN(C)c1ncc2nc(-c3ccc(F)cc3)c(=O)n(Cc3ccc(F)cc3)c2n1
inactive: Potency [3] | Potency [6] > 9.22 µM | Potency [7] > 46 µM | outcome [8] | Potency [9] | Potency [17] | Potency [18] | activity change, negative = inhibition [11] 5.32% | Potency [12] | Potency [13] | Potency [16] | Potency [14] | Potency [15]
19.6%: max response [11, 20]
active: Potency [19] 3.16 µM
25.7%: max response [11, 21]

Cn1cc(-c2nc3cnc(Oc4ccccc4)nc3n(C)c2=O)c2ccccc21
14.6%: max response [11, 20]
inactive: Potency [1] > 11.4 µM | activity change, negative = inhibition [2] 0.766% | activity change, negative = inhibition [4] -2.6% | activity, negative = inhibition [5] 24.9% | Potency [6] > 9.22 µM | outcome [8] | activity change, negative = inhibition [11] -0.452% | Potency [12] | Potency [13] | Potency [14] | Potency [15]
active: Potency [3] 12.6 µM
18.4%: max response [11, 21]

O=c1c(-c2ccc(F)cc2)nc2cnc(Oc3ccccc3)nc2n1C1CC1
0.149%: max response [11, 20]
inactive: activity change, negative = inhibition [2] 2.54% | activity change, negative = inhibition [4] 5.2% | activity, negative = inhibition [5] -10.8% | Potency [6] > 9.22 µM | Potency [7] > 46 µM | outcome [8] | Potency [9] | activity change, negative = inhibition [11] 0.468% | Potency [12] | Potency [13] | Potency [16] | Potency [14] | Potency [15]
-1.57%: max response [11, 21]
